From PubChem BioAssay
The list is not random: actives were taken first. Their share in the collection is about 14%.
CRE Fsk mod: alters forskolin-stimulated CRE reporter signaling in CHO cells. Potency, µM (top dose mostly 38.2 µM), inactives show at the top dose activity change, negative = inhibition, hits mostly activators. CHO CRE-bla reporter (cAMP response element driving beta-lactamase), forskolin EC10, beta-lactamase ratio. AID 662. 71,000 compounds, 2.5% hits; active means well fitted activation curve with a large enough effect in the signal ratio, with a control signal flat, not every such curve was filed as active; inconclusive means small, poorly fitted or top-dose-only effect, or effect the other way, or a change in a side signal; the % refers to the signal ratio; further: potency means the concentration at half of the fitted maximal effect; % of control where 0% means no effect
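Using CellSensor CRE-bla CHO cells in Opti-MEM with 0.5% dialyzed FBS, compounds were titrated with EC10 NKH 477 for 3 h at 37 °C. CCF4 ratio (460/530 nm) gave %Activity; AC50 derived.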
HSD17B inhib: HSD17B dehydrogenase inhibition | AID 893 | Q99714 | recombinant HSD17B10, NADH fluorescence kinetic | 75,000 compounds, 7.6% hits | Potency, µM (series often up to 57.1 µM), for inactives: at the top dose activity change, negative = inhibition, hits mostly inhibitors;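 further: the protocol describes HADH2 (HSD17B10) and not the HSD17B4 of the title; potency means the concentration at half of the fitted maximal effect; on the % scale 0 is the no-effect control and ±100 the full control effect; nearly all actives have a fitted effect of over 70% in size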
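His-tagged E. coli-expressed HADH2 at 20 nM in 100 mM Tris-HCl pH 9.0 with 0.01 % Tween-20, preincubated 15 min with compound at room temperature. Reaction with 1 mM NAD+ and 90 uM beta-hydroxybutyryl coenzyme A; NADH fluorescence (360/450 nm) read kinetically over 4 min, last minus first point.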
HADH2 inh: blocks human hydroxyacyl-CoA dehydrogenase type II | Q99714 | recombinant HADH2, NADH fluorescence, beta-hydroxybutyryl-CoA | Potency, µM (doses to about 57.1 µM), for inactives: at the top dose activity change, negative = inhibition, most hits filed as inhibitors | 73,000 compounds, 3.4% hits; further: potency means the concentration at half of the fitted maximal effect; on the % scale 0 is the no-effect control and ±100 the full control effect; nearly all actives have a fitted effect of over 60% in size
Target sequence (Q99714 whole entry, looked up, one chain of several): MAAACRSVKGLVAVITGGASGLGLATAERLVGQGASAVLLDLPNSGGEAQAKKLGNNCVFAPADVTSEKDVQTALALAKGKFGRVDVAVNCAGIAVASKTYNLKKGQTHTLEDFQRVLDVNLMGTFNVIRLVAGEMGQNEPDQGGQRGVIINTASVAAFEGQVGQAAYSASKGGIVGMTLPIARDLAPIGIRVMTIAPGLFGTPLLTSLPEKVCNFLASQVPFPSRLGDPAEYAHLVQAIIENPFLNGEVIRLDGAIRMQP
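Buffer 100 mM Tris-HCl pH 9.0/0.01% Tween-20; HADH2 20 nM; NAD+ 1 mM; beta-hydroxybutyryl-CoA 90 uM (all final). 15 min cpd preincubation, RT.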
4-MU autofl: compound fluoresces in the 4-MU spectral region; compound autofluorescence, 340/450 nm, 4-MU equivalents; hits give high values; max dye-equivalent concentration, M; 59,000 compounds, 11% hits; AID 589; in the data active means max dye-equivalent concentration above about 10 nM; inconclusive means mostly about 1.1 nM to 9.6 nM
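Compounds in 100 mM Tris, pH 8.0, sat 15 min at room temperature before fluorescence was read at 340 nm excitation/450 nm emission; a per-plate six-point 4-MU standard curve converted signals to dye-equivalent concentration at each compound concentration.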
AID923: qHTS Assay for Allosteric/Competitive Inhibitors of Caspase-1: Spectroscopic Profiling in AFC Spectral Region | compound fluorescence, AFC spectral region (405/520 nm) | Potency, µM (doses to about 57.5 µM), for inactives: at the top dose fluorescence increase, hits mostly activators | 75,000 compounds, 1.1% hits; further: potency means the concentration at half of the fitted maximal effect; 0% is about no effect
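Compound autofluorescence profiled at 405 nm ex/520 nm em during kinetic caspase 1 run (50 nM enzyme, 5 uM Ac-WEHD-AFC, HEPES pH 7.5, 10 mM DTT). Titration up to 57 uM; baseline from regression intercept, normalized to AFC standard curve.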
A350 fluor: compounds fluorescent in Alexa 350 spectral region; Compound autofluorescence, 340/450 nm, Alexa 350 dye-equivalents; hits give high values; max dye-equivalent concentration, M; 59,000 compounds, 11% hits; AID 590; in the data active means max dye-equivalent concentration above about 10 nM; inconclusive means mostly about 1.1 nM to 9.6 nM
Numbers without * were called inactive; i = inactive; ? = inconclusive; . = not tested or not shown; [ ] = dose if it differs, or a comment. Unless noted, the call rests on the fitted dose curve; in most records, active means well fitted curve in the direction sought with a large enough effect; inconclusive means small, poorly fitted or top-dose-only effect, or another doubt; inactive means no such curve, though single readings can be large; an effect the other way counts as inactive or inconclusive.

SMILES	CRE Fsk mod	HSD17B inhib	HADH2 inh	4-MU autofl	AID923	A350 fluor
Cc1nnc(NC(=O)c2ccc(S(=O)(=O)N3CCCCCC3)cc2)o1	-3%	1%	6%	i	0%	i
COC(=O)CS(=O)(=O)c1nnc([C@H](Cc2ccccc2)NC(=O)OC(C)(C)C)o1	?	?	5µM*	i	-1%	i
COc1ccc2c(c1)cc(C(=O)O)n2C	-4%	32µM*	?	i	-1%	?
Cn1c(-c2nc(-c3ccccc3)cs2)nc2ccccc21	.	32µM*	.	.	0%	.
CC/C(=C(\c1ccccc1)c1ccc(OCCN(C)C)cc1)c1ccc(O)cc1	?	1%	-15%	.	2%	.
CCCn1c(-c2ccc(F)cc2)nc2c(NCCCN(CC)CC)nc(C)nc21	5%	25µM*	12%	.	0%	.
CCOc1cc(C)c(C(C)C)cc1S(=O)(=O)n1ccc(C)n1	-9%	-6%	19%	i	-1%	i
COCCn1c(=O)[nH]c2cc(C(=O)NCCN3CCN(c4ccc(OC)cc4)CC3)ccc2c1=O	5%	32µM*	?	1.7e-08M*	1%	1.6e-08M*
Cc1[nH]n2c(=O)cc(C(C)(C)C)nc2c1-c1ccccc1	34%	25µM*	?	i	-1%	i
CCOC(=O)CCc1c(C)c2ccc(OCC(=O)N(CC)CC)c(C)c2oc1=O	0%	25µM*	20µM*	1.4e-08M*	0%	1.3e-08M*
COc1ccc2c(c1)N(CC[C@H]1CCCCN1C)c1ccccc1S2	16%[7.6 µM]	4%[11.4 µM]	8%[11.4 µM]	i	-3%[11.5 µM]	i
COC(=O)c1ccc(COc2nc(C)cc(C)c2C#N)o1	?	4%	5%	i	-1%	i
COc1cc2[nH]c3c(=O)n(CCN(C(C)C)C(C)C)cnc3c2cc1OC	.	.	.	1.1e-08M*	.	1.4e-08M*
CCCC(C(=O)NC1CCCC1)N(Cc1cccs1)C(=O)c1snc(C(N)=O)c1N (centres undefined)	-2%	25µM*	-5%	7.8e-08M*	3%	6e-08M*
Cc1c(OCc2ccc(C(=O)O)o2)ccc2c3c(c(=O)oc12)CCC3	?	25µM*	45%[11.4 µM]	.	3%	.
O=C(c1ccc2nc(N3CCOCC3)sc2c1)N1CCCC1	11%	4%	5%	.	2%	.
CCCCN(C)C(=O)CCC(=O)Nc1ccc2nc(N3CCOCC3)cc(C)c2c1	?	25µM*	7.9µM*	1.5e-06M*	0%	1.3e-06M*
COc1ccc2ccccc2c1C1CC(=O)N2CN(Cc3ccco3)CSC2=C1C#N (centres undefined)	?	25µM*	1.3µM*	.	0%	.
CCC(C)(C)n1nnnc1C(c1cc2cccc(C)c2[nH]c1=O)N1CCCC1 (centres undefined)	-24%	-17%	-4%	1e-08M*	5%	1.1e-08M*
CNc1nc(-c2ccc(C(=O)N(C)C)cc2)nc2ccccc12	?	-11%	?	i	0%	i
S=C1N[C@H](c2ccccc2)N[C@H](c2ccccc2)S1	12%[7.6 µM]	-17%[11.4 µM]	?	i	-2%[11.5 µM]	i
O=c1c2c(nc3c(-c4ccc(Cl)cc4)c[nH]n13)CCCC2	5%	6.3µM*	16µM*	?	1%	?
O=C(O)C[C@H](Sc1ccccc1)c1ccccc1	7%[7.6 µM]	-6%[11.4 µM]	6%[11.4 µM]	i	3%[11.5 µM]	i
CSC1=C(C#N)C(CC(C)C)C(C(C)=O)=C(C)N1 (centres undefined)	1%	3%	-28%	?	2%	1e-08M*
Oc1[nH]c2ccccc2c1C1=NCCCC1	16µM*	-6%	-26%	?	3%	?
SMILES	CRE Fsk mod	HSD17B inhib	HADH2 inh	4-MU autofl	AID923	A350 fluor
Cc1ccc(NC(=O)COC(=O)C2CC2C)c(S(=O)(=O)N2CCCCC2)c1 (centres undefined)	-8%	0%	2%	1.3e-08M*	-1%	1.7e-08M*
O=C(c1ccco1)N1CCC2(CCCN(C(c3ccccc3)c3ccccc3)C2)CC1	13%	-1%	2%	i	0%	i
COC(=O)c1ccc(CSc2ccc3nnc(-c4ccccn4)n3n2)o1	?	6%	-12%	.	-1%	.
CC(C)CN1CCCC2(CCN(C(=O)c3ccco3)CC2)C1	-5%	2%	6%	i	6%	i
CC1(C)CC(=O)C2=C(C1)OC1=C(C(=O)CC(C)(C)C1)C2c1ccc(O)cc1O	?	21%	4µM*	.	5%	.
COc1ccccc1NS(=O)(=O)c1ccc(C(=O)OCC(=O)NCc2ccco2)cc1	-8%	-16%	13%	i	0%	i
CCCn1c(-c2ccc(F)cc2)nc2c(NCC(C)(C)CN(C)C)nc(C)nc21	11%	25µM*	?	.	6%	.
c1ccc2c(c1)ncn2Cc1nnc2sc(-c3ccc4c(c3)OCO4)nn12	13µM*	32µM*	16µM*	?	0%	?
COc1ccc(C2C3=C(Nc4ncnn42)c2ccccc2CC3)cc1OC (centres undefined)	8%	-1%	?	?	3%	?
O=C(O)C=Cc1ccc(Cn2ccnc2)cc1	0%	2%	-3%	.	-1%	.
CCOCCCn1cnc2c(c1=O)c1nc3ccccc3nc1n2-c1ccc(C)cc1	?	-7%	32%	2e-07M*	0%	2.9e-07M*
O=c1c2ccccc2nc2c3ccccc3c(N3CCOCC3)nn12	?	-9%	16%	3.6e-08M*	0%	3.7e-08M*
N#Cc1cccc(-c2cncnc2NCc2ccccc2)c1	5%	4%	3%	i	1%	i
COc1ccc(Oc2ncc3nc(CCc4ccccc4)c(=O)n(C4CC4)c3n2)cc1	4%	?	-3%	i	3%	i
CO[C@@]1(NC(=O)Cc2cccs2)C(=O)N2C(C(=O)O)=C(COC(N)=O)CSC21 (some centres undefined)	.	?	.	.	1%	.
CCCn1c(-c2ccc(F)cc2)nc2c(NCCN3CCCC3)nc(C)nc21	6%	32µM*	-12%	.	1%	.
Cc1ccc(NCN2C(=O)C3C4C=CC(C4)C3C2=O)cc1 (centres undefined)	?	1%	-3%[11.4 µM]	.	1%	.
CCc1c(O)c2c(c(O)c1C(C)=O)C(=O)c1c(cc(O)c(C(=O)O)c1C(=O)O)C2=O	0%[7.6 µM]	-27%[11.4 µM]	?	i	0%[11.5 µM]	i
